# Assay results: PubChem BioAssay (NCATS)
# Results filed as inconclusive are left out. Entries that show only a call come without a potency. The source made the active and inactive calls. Unless noted, the call rests on the fitted dose curve; in most records, active means well fitted curve in the direction sought with a large enough effect; inconclusive means small, poorly fitted or top-dose-only effect, or another doubt; inactive means no such curve, though single readings can be large; an effect the other way counts as inactive or inconclusive.
# Tests used:
# [1] = molecular target: Cytochrome P450 1A2 (Homo sapiens) (UniProt P05177); assay: p450-cyp1a2 (AID 410; calls by dose curve)
# Outline: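 20nM CYP1A2 with 100uM Luciferin-ME (at Km) in 100mM KPO4; compound preincubated 10 min, NADPH regeneration added, 60 min at room temperature. Luciferin quantified by luminescence after detection reagent; normalized to 57 uM furafylline.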
# [2] = molecular target: Glucocorticoid receptor (Homo sapiens) (UniProt P04150); assay: GR-GFP Redistribution (AID 450;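 active means compounds whose dose series gives a full or clear partial fitted curve of increased nuclear translocation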; further: potency means the concentration at half of the fitted maximal effect); settings: U2OS GR-GFP nuclear translocation, laser cytometry, 2 h
# Glucocorticoid receptor (Homo sapiens), sequence (P04150 whole entry, looked up, the tested form may be a part): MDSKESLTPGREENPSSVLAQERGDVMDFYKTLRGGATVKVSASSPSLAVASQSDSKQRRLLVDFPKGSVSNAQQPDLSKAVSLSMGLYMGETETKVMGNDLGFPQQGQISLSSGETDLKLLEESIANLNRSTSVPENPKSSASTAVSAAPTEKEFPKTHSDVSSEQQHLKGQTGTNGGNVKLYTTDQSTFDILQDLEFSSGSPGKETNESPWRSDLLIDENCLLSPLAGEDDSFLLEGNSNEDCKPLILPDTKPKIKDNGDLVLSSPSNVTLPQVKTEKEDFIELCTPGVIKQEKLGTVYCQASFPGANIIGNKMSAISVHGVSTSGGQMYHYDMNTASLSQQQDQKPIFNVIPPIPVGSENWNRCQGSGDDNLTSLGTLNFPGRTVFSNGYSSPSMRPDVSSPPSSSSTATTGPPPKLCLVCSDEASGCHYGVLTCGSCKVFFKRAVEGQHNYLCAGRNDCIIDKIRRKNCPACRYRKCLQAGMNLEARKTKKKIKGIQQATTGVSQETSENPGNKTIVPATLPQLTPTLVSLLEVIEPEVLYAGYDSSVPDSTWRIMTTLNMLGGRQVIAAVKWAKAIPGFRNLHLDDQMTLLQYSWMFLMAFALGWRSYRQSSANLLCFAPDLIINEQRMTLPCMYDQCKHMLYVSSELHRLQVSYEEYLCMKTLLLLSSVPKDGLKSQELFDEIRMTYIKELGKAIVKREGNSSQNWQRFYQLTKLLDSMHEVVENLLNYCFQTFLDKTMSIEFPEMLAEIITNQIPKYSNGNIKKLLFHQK
# [3] = molecular target: Glucocorticoid receptor (Homo sapiens) (UniProt P04150); assay: GR-EFC Redistribution (AID 451; calls by dose curve; further: potency means the concentration at half of the fitted maximal effect); settings: CHO-K1 GR-EFC translocation, beta-gal luminescence, 2 h
# Outline: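 CHO-K1 cells expressing nuclear EA and GR-ED fragments of b-gal; compounds titrated up to 46 uM final, 2 h at 37 C. GR nuclear translocation read as complemented b-gal luminescence after 1 h RT detection.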
# [4] = molecular target: Mitogen-activated protein kinase 10 (Mus musculus) (UniProt Q61831); assay: JNK3 AlphaScreen Assay (AID 530; active means well fitted curve in either direction with a large enough effect, not every such curve was filed as active;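 further: kinase came from lysate of stimulated human HepG2 cells; signal reports phosphorylation of biotinylated GST-cJun 1-79 at Ser73 with 10 µM ATP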)
# Outline: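 Pre-activated (IL-1β/TNFα) JNK3 in HepG2 lysates phosphorylates biotin-GST-cJun(1-79), 10 uM ATP; anti-phospho-cJun(Ser73) AlphaScreen read at room temperature, pH 7.6 Tris buffer. Compounds pre-incubated 15 min as titrations.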
# [5] = qHTS Assay for Lipid Storage Modulators (AID 1519; calls by dose curve); settings: Drosophila S3 cells, BODIPY lipid droplet/cell ratio, laser cytometry, cells loaded with oleic acid; for activity change, negative = inhibition: at 57.5 µM (top of the series)
# Outline: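 Cells seeded at 5,000 per well were treated with compounds over a concentration series and loaded with oleic acid (400 uM, as added). Lipid droplet fluorescence (488 nm excitation, 500-530 nm channel) was read by laser-scanning cytometry and normalized to 20 uM Triacsin C.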
# [6] = molecular target: Ubiquitin carboxyl-terminal hydrolase 1 (Homo sapiens) (UniProt O94782); assay: Inhibitors of USP1/UAF1: Pilot qHTS (AID 504865);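 further: rhodamine fluorescence freed from ubiquitin-rhodamine substrate followed over time; top concentration of the series differs between compounds; nearly all actives have a fitted effect of over 35% in size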
# Ubiquitin carboxyl-terminal hydrolase 1 (Homo sapiens), sequence (O94782 whole entry, looked up): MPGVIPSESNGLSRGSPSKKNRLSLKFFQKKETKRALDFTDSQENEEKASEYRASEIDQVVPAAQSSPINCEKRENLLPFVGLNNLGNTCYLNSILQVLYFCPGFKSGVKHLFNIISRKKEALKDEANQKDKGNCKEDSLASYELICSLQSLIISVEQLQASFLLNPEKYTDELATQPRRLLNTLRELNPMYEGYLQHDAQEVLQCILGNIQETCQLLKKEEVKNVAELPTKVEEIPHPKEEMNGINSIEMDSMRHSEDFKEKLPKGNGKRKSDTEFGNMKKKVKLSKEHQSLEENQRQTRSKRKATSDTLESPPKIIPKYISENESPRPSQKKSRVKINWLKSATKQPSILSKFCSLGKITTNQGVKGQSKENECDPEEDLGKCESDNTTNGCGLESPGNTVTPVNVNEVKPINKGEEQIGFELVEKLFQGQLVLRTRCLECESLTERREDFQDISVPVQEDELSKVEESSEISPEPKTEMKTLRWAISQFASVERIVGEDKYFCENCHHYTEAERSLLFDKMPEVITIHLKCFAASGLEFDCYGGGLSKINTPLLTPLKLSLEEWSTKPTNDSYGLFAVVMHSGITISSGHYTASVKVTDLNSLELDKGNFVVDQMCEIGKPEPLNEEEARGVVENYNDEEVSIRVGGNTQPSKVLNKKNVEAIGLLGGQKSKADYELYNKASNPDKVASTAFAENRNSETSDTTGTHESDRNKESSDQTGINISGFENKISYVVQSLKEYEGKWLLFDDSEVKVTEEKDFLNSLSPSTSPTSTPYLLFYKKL
# Outline: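 USP1/UAF1 complex at 1 nM preincubated 15 min at room temperature with compound, then Ub-Rho substrate added at 150 nM final. Fluorescence (480/540 nm) read kinetically in 50 mM HEPES pH 7.8, 0.5 mM EDTA, 1 mM TCEP, 0.1 mg/ml BSA, 0.01% Tween-20.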
# [7] = molecular target: DNA dC->dU-editing enzyme APOBEC-3G (Homo sapiens) (UniProt Q9HC16); assay: qHTS for inhibitors of Vif-A3G interactions: Validation (AID 588379)
# DNA dC->dU-editing enzyme APOBEC-3G (Homo sapiens), sequence (Q9HC16 whole entry, looked up): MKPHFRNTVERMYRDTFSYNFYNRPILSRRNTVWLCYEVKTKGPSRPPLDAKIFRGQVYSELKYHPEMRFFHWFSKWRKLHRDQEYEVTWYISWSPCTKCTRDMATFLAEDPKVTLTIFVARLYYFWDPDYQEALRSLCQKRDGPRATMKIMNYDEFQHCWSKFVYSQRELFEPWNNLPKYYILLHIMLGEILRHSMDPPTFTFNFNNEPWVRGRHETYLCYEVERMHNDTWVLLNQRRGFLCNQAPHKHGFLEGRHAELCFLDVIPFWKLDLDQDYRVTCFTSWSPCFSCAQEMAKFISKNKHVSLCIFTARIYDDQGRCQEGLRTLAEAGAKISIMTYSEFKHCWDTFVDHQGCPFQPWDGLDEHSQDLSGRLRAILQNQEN
# Outline: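 HeLa cells stably expressing Vif and A3G-eYFP, 700 cells/well, incubated overnight at 37 deg C, then exposed to compound overnight at 37 deg C. Inhibition of Vif-mediated degradation read as increased yellow fluorescence (Ex 488/Em 500-530) by laser-scanning cytometry.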
# [8] = system: Zika virus NS2B-NS3 protease; assay: Primary screen GU AMC qHTS for Zika virus inhibitors (AID 1347154); further: nearly all actives have a fitted effect of over 70% in size
# Outline: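 Unlinked Zika NS2B hydrophilic domain–NS3 protease complex at 25 nM in 10 mM Tris-HCl pH 8.0, 0.01% Tween 20, with an AMC peptide substrate. Fluorescence change (340/450 nm) over 15 min at room temperature, normalized to controls, fitted to 4-parameter Hill.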
# [9] = AP1 Signaling Pathway (AID 357; active means well fitted curve in either direction with a large enough effect, not every such curve was filed as active;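 further: ME-180 reporter cells stimulated with EGF at its EC50 level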); settings: ME-180 (cervical carcinoma) AP-1-bla reporter, EGF-induced, beta-lactamase ratio, 5 h; at 38 µM (top of the series)
# Outline: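 Modulation of EGF-driven AP-1 transcription was assessed with a beta-lactamase reporter in ME-180 cells. Compound and EC50 EGF were co-incubated 5 hours at 37 °C before 2.5-hour CCF4 loading at room temperature and dual-emission reading.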
# [10] = NFAT Signaling Pathway (AID 444; active means well fitted curve in either direction with a large enough effect, not every such curve was filed as active;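 further: carbachol stimulus at about its EC50 of 1 µM final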); settings: Jurkat NFAT-bla M1, carbachol, beta-lactamase ratio, 5 h; at 38 µM (top of the series)
# Outline: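 Jurkat cells with NFAT-driven β-lactamase reporter and co-expressed M1 receptor, stimulated with carbachol (final 1 uM, ~EC50), compound titration, 5 h at 37 °C. CCF4 loaded 1 h at RT; 460/530 nm ratio gave %activity and AC50.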
# [11] = molecular target: 3',5'-cyclic-AMP phosphodiesterase 4B (Homo sapiens) (UniProt Q07343); assay: qHTS Assay for Inhibitors of PDE-IV (AID 607; active means well fitted activation curve with a large enough effect in the main read-out, with a control signal flat, not every such curve was filed as active)
# 3',5'-cyclic-AMP phosphodiesterase 4B (Homo sapiens), sequence (Q07343 whole entry, looked up): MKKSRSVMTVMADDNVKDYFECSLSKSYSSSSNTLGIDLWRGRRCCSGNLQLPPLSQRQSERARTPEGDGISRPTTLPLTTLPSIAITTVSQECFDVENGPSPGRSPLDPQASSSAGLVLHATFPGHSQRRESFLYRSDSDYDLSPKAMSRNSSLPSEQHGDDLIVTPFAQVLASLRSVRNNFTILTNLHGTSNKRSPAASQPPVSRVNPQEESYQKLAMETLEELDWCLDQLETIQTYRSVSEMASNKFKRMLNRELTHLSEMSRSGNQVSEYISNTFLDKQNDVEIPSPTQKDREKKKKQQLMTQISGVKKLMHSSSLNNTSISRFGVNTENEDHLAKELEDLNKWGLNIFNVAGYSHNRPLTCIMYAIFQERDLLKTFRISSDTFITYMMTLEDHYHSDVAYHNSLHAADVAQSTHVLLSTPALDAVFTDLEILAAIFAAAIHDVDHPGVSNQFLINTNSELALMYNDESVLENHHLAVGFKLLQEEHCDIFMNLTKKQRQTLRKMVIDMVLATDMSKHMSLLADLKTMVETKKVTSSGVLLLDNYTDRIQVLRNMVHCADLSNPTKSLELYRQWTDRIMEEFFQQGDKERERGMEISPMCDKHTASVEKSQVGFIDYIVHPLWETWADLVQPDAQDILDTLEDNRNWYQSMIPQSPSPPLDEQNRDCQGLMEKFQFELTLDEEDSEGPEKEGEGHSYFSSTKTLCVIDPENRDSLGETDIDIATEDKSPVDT
# Outline: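 Live HEK293 cells with a modified cyclic nucleotide-gated (CNG) channel report intracellular cAMP via membrane-potential dye fluorescence (ex 535/em 590 nm). Endogenous PDE-IV was targeted. Compounds were tested at up to 22.9 uM final; RO 20-1724 100 uM served as control.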
# [12] = molecular target: Guanine nucleotide-binding protein G(i) subunit alpha-1 (Homo sapiens) (UniProt P63096); assay: qHTS Assay for Inhibitors of RGS12 GoLoco Motif Activity (Green Fluorophore) (AID 879);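 further: negative values mean loss of peptide binding seen as reduced polarization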
# Outline: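 Fluorescence polarization assay: 50 nM Gαi1 with 10 nM FITC-labeled RGS12 GoLoco peptide in 10 mM Tris pH 7.5, 150 mM NaCl, 0.1 mM GDP, 0.05% NP40, 10 min at room temperature with compound.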
# [13] = Confirmation and Secondary Assay for Modulators of Hemoglobin Beta Chain Splicing at IVS2 654 locus (AID 910);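 further: HeLa cells stably carrying EGFP split by mutant beta-globin IVS2-654 intron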
# Outline: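 HeLa cells stably expressing EGFP interrupted by β-globin IVS2-654 intron, seeded overnight in Opti-MEM/2% FCS, then treated 2 days at 37 °C. Restored splicing read as total peak GFP intensity per well by laser scanning cytometry (488 nm excitation, 500–520 nm emission); 500 nM antisense PNA as control.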
# [14] = Confirmation and Secondary Assay for Modulators of Hemoglobin Beta Chain Splicing at IVS2 705 locus (AID 930);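 further: HeLa cells stably expressing the EGFP-705 splicing reporter; GFP fluorescence per well restored by corrected splicing of the IVS2-705 intron in EGFP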
# Outline: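 Assay measures total GFP intensity per well in HeLa EGFP-705 cells after 2 days with compound; mis-splicing normally truncates EGFP, so fluorescence indicates corrected splicing.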
# [15] = molecular target: Muscarinic acetylcholine receptor M1 (Rattus norvegicus) (UniProt P08482); assay: qHTS Assay for Antagonists of Acetylcholine Muscarinic M1 Receptor: Measurement of IP-One Response (AID 944); further: nearly all actives have a fitted effect of over 75% in size
# Outline: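 CHO cells stably expressing rat M1, pretreated 10 min with compound, then stimulated 30 min with carbachol at EC80 (200 nM) in LiCl-containing buffer pH 7.4; IP1 accumulation read by HTRF competition (665/620 nm).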
# [16] = molecular target: Pyruvate kinase (Leishmania mexicana) (UniProt Q27686); assay: qHTS Validation Assay for Inhibitors of Leishmania Mexicana Pyruvate Kinase (AID 945)
# Pyruvate kinase (Leishmania mexicana), sequence (Q27686 2-499 E452W): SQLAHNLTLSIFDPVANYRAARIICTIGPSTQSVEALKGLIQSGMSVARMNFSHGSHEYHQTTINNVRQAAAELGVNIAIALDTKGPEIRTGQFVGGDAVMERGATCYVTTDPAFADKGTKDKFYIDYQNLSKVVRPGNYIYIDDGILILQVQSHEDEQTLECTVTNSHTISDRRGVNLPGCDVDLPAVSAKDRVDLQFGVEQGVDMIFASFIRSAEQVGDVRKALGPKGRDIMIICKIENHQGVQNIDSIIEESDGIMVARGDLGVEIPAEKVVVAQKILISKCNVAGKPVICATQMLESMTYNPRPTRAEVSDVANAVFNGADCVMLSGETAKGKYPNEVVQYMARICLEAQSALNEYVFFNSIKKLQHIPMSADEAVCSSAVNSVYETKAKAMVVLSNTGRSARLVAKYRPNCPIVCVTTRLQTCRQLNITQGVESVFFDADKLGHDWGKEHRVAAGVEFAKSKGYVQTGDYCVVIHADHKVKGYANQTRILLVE
# Outline: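 Pyruvate kinase activity of E451W LmPYK (0.2 nM) was followed as ATP output after 1 h at room temperature with 0.5 mM PEP and 0.1 mM ADP, detected by PKLight luminescence.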
# [17] = molecular target: Pyruvate kinase PKM (Homo sapiens) (UniProt P14618); assay: qHTS Assay for Activators of Human Muscle Pyruvate Kinase (AID 954; active means well fitted curve in the direction sought with a large enough effect, not every such curve was filed as active)
# Pyruvate kinase PKM (Homo sapiens), sequence (P14618 whole entry, looked up): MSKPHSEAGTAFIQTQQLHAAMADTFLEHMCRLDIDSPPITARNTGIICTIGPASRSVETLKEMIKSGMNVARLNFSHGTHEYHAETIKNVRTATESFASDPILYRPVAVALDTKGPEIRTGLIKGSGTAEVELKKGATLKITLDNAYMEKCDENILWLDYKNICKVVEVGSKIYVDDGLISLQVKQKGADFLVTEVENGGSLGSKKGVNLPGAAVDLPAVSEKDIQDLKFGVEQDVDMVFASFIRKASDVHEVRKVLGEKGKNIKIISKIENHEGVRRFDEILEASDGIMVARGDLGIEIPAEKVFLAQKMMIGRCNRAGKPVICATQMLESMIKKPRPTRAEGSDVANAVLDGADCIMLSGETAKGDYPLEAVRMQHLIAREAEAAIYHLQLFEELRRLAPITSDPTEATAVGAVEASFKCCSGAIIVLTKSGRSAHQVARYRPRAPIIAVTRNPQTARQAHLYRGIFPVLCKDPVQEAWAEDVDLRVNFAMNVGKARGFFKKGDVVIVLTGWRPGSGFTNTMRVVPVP
# Outline: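 Enzyme was run at intermediate activity so both inhibitors and activators could be detected. ATP formed from ADP and PEP by 0.1 nM human PKM2 during a 1 h room-temperature incubation was quantified by coupled luciferase luminescence.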
# [18] = molecular target: Alpha-galactosidase A (Homo sapiens) (UniProt P06280); assay: Counterscreen for Glucocerebrosidase Inhibitors: qHTS Assay for Human alpha-Galactosidase at pH 4.5 (AID 992)
# Outline: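 Read-out is 4-methylumbelliferone fluorescence (365 nm excitation, 440 nm emission) after a pH 10 NaOH/glycine stop. Reactions held 2 nM enzyme and 80 uM substrate at pH 4.5 for 20 min at room temperature.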
# [19] = molecular target: alpha-glucosidase (Oryza sativa, rice) (UniProt Q653V4); assay: Counterscreen for Glucocerebrosidase Inhibitors: qHTS Assay for Rice alpha-Glucosidase at pH 5.0 (AID 997)
# Outline: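 Rice alpha-glucosidase (4 nM final) with 400 uM 4-methylumbelliferyl-alpha-D-glucopyranoside in citrate buffer pH 5.0, 20 min at room temperature, stopped at pH 10; fluorescence 365/440 nm, compounds 0.7 nM–77 uM, AC50 from Hill fits.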
# [20] = molecular target: Rap guanine nucleotide exchange factor 3 (Homo sapiens) (UniProt O95398); assay: Confirmatory qHTS for agonist of cAMP-regulated guanine nucleotide exchange factor 3 (EPAC1) (AID 1645881);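 further: EPAC1 catalysed release of BODIPY-GDP from Rap1B seen as fluorescence loss; nearly all actives have a fitted effect of over 75% in size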
# [21] = molecular target: Rap guanine nucleotide exchange factor 4 (Homo sapiens) (UniProt Q8WZA2); assay: Confirmatory qHTS for agonist of cAMP-regulated guanine nucleotide exchange factor 4 (EPAC2) (AID 1645884);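 further: nucleotide exchange releases bodipy-GDP from Rap1 and this lowers its fluorescence; nearly all actives have a fitted effect of over 65% in size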
# Rap guanine nucleotide exchange factor 4 (Homo sapiens), sequence (Q8WZA2 whole entry, looked up): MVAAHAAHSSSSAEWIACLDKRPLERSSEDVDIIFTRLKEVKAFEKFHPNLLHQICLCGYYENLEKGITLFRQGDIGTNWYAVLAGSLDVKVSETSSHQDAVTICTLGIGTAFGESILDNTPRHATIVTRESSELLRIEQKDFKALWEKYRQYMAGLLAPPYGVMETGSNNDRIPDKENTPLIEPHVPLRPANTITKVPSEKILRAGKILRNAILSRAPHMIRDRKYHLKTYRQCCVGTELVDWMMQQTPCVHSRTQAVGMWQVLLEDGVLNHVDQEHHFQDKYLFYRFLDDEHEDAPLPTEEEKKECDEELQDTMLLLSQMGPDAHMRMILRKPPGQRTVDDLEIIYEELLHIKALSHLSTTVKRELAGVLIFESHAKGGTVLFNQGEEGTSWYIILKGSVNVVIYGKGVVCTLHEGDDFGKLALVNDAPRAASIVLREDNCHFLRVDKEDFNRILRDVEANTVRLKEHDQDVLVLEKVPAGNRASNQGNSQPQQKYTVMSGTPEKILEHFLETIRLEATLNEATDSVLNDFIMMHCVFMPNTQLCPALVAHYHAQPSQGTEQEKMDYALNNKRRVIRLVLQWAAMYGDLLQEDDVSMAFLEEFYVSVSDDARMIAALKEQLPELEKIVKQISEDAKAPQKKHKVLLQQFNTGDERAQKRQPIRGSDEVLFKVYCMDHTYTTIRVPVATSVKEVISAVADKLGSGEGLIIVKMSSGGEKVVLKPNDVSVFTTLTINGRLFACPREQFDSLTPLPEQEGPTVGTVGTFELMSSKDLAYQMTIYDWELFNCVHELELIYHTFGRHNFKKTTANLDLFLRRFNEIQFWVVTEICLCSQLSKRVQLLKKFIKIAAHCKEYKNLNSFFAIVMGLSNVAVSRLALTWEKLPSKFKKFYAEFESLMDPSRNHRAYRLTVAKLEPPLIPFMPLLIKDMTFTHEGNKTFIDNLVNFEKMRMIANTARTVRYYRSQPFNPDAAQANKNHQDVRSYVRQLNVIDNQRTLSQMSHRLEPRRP
# [22] = molecular target: Cytochrome P450 3A4 (Homo sapiens) (UniProt P08684); assay: Cytochrome P450 family 3 subfamily A member 4 (CYP3A4) small molecule antagonists: luciferase qHTS assay (AID 1645841; active means well fitted curve in the direction sought with a large enough effect in the repeat runs; an effect the other way counts as inactive or inconclusive; further: nearly all actives have a fitted effect of over 45% in size)
# Outline: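 P450-Glo CYP3A4 enzyme with proluciferin substrate preincubated 10 min with compound at room temperature, then NADPH regeneration 1 h. Luciferin detection reagent added for 20 min; luminescence recorded. Ketoconazole positive control.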
# [23] = NCATS anti-infectives library activity on HEK293 viability as a counter-qHTS vs the C. elegans viability qHTS (AID 1745854);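 further: HEK293 cells exposed to compounds for 24 hr before the viability read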
# Outline: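 HEK293 cells (1,500/well) exposed 24 hr at 37C to 1:5 titrations, up to 41.7 uM final; counter-screen to a C. elegans viability qHTS. Viability by CellTiter-Glo luminescence after 10 min at room temperature; digitonin as control.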
# [24] = measured here: cell count channel max response
# [25] = measured here: lipid channel max response
structure (smiles),measurement,setting,value
N[C@@H](C(=O)O)c1ccc(C(=O)O)cc1,Potency,[1],inactive
same,Potency,[2],> 46 µM (inactive)
same,Potency,[3],> 46 µM (inactive)
same,Potency,[4],inactive
same,"activity change, negative = inhibition",[5],5.37% (inactive)
same,max response,[5]; [24],10.8%
same,max response,[5]; [25],17.4%
same,Potency,[6],inactive
same,Potency,[7],inactive
same,Potency,[8],inactive
COCCOC(=O)C1=C(C)NC(C)=C(C(=O)OC(C)C)[C@@H]1c1cccc([N+](=O)[O-])c1,"activity change, negative = inhibition",[9],-20.1% (inactive)
same,"activity change, negative = inhibition",[10],-10.3% (inactive)
same,Potency,[2],> 46 µM (inactive)
same,Potency,[3],> 46 µM (inactive)
same,Potency,[11],inactive
same,outcome,[12],inactive
same,outcome,[13],inactive
same,outcome,[14],inactive
same,Potency,[15],inactive
same,Potency,[16],inactive
same,outcome,[17],inactive
same,outcome,[18],inactive
same,outcome,[19],inactive
same,Potency,[7],inactive
same,Potency,[8],inactive
same,outcome,[20],inactive
same,outcome,[21],inactive
CC(C)c1cccc(O)c(=O)c1,outcome,[13],inactive
same,outcome,[14],inactive
same,Potency,[6],inactive
same,Potency,[8],inactive
same,outcome,[22],inactive
same,outcome,[23],inactive
N#Cc1ccccc1OC[C@H](O)CNCCNC(=O)Nc1ccccc1,Potency,[2],> 46 µM (inactive)
same,Potency,[3],> 46 µM (inactive)
same,Potency,[4],inactive
same,Potency,[11],inactive
same,"activity change, negative = inhibition",[5],0.479% (inactive)
same,max response,[5]; [24],6.59%
same,max response,[5]; [25],10.2%
same,Potency,[6],inactive
same,Potency,[7],inactive
same,Potency,[8],inactive
